Hits are enriched below; roughly 15% of the tested compounds scored in any of these assays.
VP16 counter = counter-screen for ROR gamma inhibitors: Gal4-VP16 reporter | Potency, µM (titrated, usually from 53.6 µM), hits mostly inhibitors | Drosophila S2 Gal4-VP16 UAS-luciferase, luminescence, 20 h | hit rate 3.5% among 310,000 | AID 2546;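 further: Gal4-VP16 expression switched on by copper sulfate through the metallothionein promoter; nearly all actives have a fitted effect of over 50% in size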
DT40 TDP1 CPT = DT40-hTDP1 cell growth loss with CPT. AID 686979. Potency, µM (top dose mostly 46.2 µM), actives largely listed as inhibitors. hit rate 12% among 420,000. chicken DT40 Tdp1-/-;hTDP1 cells + 20 nM CPT, ATP luminescence, 48 h; further: nearly all actives have a fitted effect of over 55% in size
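Chicken DT40 Tdp1-/- cells complemented with human TDP1, 400 cells/well, exposed to compounds plus 20 nM camptothecin for at least 48 h at 37 C; viability read as ATP content by CellTiter-Glo luminescence.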
12-LOX inh = ALOX12 (human) lipoxygenase inhibition | Potency, µM (top dose mostly 108 µM), hits mostly inhibitors | P18054 | purified 12hLO, xylenol orange hydroperoxide absorbance | hit rate 1.1% among 580,000
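Purified human 12hLO (150 nM final) in 25 mM Hepes, 0.01% Triton X-100, pH 7.0 was preincubated 15 min at room temperature with compound. Then 40 uM arachidonic acid was added, 30 min. Hydroperoxide was read by Fe-XO absorbance ratio 573/405 nm.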
RORgamma inh = ROR gamma (mouse) transcription inhibition. Drosophila S2 Gal4-RORgamma UAS-luciferase reporter, 20 h. hit rate 5.4% among 310,000. Potency, µM (doses to about 53.6 µM), actives largely listed as inhibitors; further: nearly all actives have a fitted effect of over 60% in size
Target sequence (P51450 whole entry, looked up, the tested form may be a part): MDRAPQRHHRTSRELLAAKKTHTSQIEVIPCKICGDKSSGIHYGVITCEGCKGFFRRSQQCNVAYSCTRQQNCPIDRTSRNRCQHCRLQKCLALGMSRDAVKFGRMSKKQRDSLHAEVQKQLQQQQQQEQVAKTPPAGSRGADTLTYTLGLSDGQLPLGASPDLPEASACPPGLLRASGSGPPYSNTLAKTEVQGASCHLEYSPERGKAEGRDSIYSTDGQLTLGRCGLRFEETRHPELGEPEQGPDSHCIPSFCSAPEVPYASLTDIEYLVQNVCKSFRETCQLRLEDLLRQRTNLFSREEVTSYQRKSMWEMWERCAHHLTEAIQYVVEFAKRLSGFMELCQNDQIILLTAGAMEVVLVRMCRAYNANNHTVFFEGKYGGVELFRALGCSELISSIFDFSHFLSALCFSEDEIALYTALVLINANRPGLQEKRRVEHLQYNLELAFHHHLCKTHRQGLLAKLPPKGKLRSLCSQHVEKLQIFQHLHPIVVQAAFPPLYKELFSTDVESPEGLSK
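Drosophila Schneider cells stably carrying a metallothionein-driven Gal4 DBD–ROR gamma fusion and a UAS-Photinus luciferase reporter were exposed to compound for 1 hr, then induced with copper sulfate (700 uM final) for 20 hr at ambient temperature before luminescence reading.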
TDP1 cell noCPT = qHTS for Inhibitors of human tyrosyl-DNA phosphodiesterase 1 (TDP1): qHTS in cells in absence of CPT; DT40 Tdp1-/- hTDP1 cells, no CPT, ATP luminescence, 48 h; Potency, µM (doses to about 46.2 µM), most hits filed as inhibitors; hit rate 15% among 420,000; AID 686978, 2013; further: nearly all actives have a fitted effect of over 55% in size
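Luminescent ATP content (CellTiter-Glo) served as the growth readout. Knockout chicken DT40 cells expressing human TDP1 were exposed to compounds without camptothecin for a minimum 48 hr at 37 °C.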
ELG1 repair inh = inhibitors of ELG1-dependent DNA repair in HEK293T cells; hit rate 2.3% among 330,000; HEK293T ELG1-luciferase reporter, luminescence, 16 h; DNA damage induced by 5-fluorouridine; Potency, µM (titrated, usually from 46.1 µM), usual class: inhibitors; further: nearly all actives have a fitted effect of over 55% in size
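Overnight (16 hr) co-exposure of 2,000 cells/well to 5-fluorouridine and compound at 37 °C preceded detection. Luciferase was quantified via ONE-Glo luminescence; loss of signal denotes inhibition.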
Numbers stand for hits; i = inactive; ? = inconclusive; nt = not tested or not shown; [ ] = dose if it differs, or a comment. The call rests on the fitted dose curve; in most records, active means well fitted curve in the direction sought with a large enough effect; inconclusive means small, poorly fitted or top-dose-only effect, or another doubt; inactive means no such curve, though single readings can be large; an effect the other way counts as inactive or inconclusive.

SMILES	VP16 counter	DT40 TDP1 CPT	12-LOX inh	RORgamma inh	TDP1 cell noCPT	ELG1 repair inh
COc1ccc(CN2CC[C@H](c3nc4ccc(OC)cc4[nH]3)C2)cc1	nt	nt	i	nt	nt	nt
COc1ccc(C(c2c(NC(=O)c3ccco3)sc(C)c2C)N2CCOCC2)cc1OC (configuration not stated)	nt	i	i	nt	?	i
CC(C#N)OC(=O)c1cc(-c2cccs2)nc2ccccc12 (configuration not stated)	nt	nt	i	nt	nt	nt
CN(Cc1cnc2nc(N)nc(N)c2n1)c1ccc(C(=O)NC(CCC(=O)O)C(=O)O)c2ccccc12 (configuration not stated)	nt	0.092µM	i	nt	0.052µM	nt
COc1ccc(-c2nc(COC(=O)C3(O)CCCCC3)cs2)cc1	nt	nt	i	nt	nt	nt
CCc1ccc(-n2c(C)nc3cc(C(=O)NCCc4ccccc4)ccc32)cc1	nt	21µM	i	nt	?	nt
CCN(CC)C(=O)C1=C(C)N(Cc2ccccc2)C(=O)NC1c1ccc(F)cc1F (configuration not stated)	nt	nt	i	nt	nt	nt
CCc1ccc2oc(C(=O)Nc3c(C)cccc3C)cc(=O)c2c1	nt	nt	i	nt	nt	nt
CC(=O)Nc1ccc(C(=O)N2CCCC(c3cc(C(=O)Nc4ccccc4)no3)C2)cc1 (configuration not stated)	nt	?	i	nt	i	nt
CC(C)NC(=O)C[C@@H]1O[C@H](CNC[C@H]2O[C@@H](CC(=O)NC(C)C)[C@H](O)[C@@H]2O)[C@@H](O)[C@H]1O	nt	nt	i	nt	nt	nt
CCCCOc1ccc2c(C)c(CCC(C)C)c(=O)oc2c1	nt	nt	i	nt	nt	nt
Cc1ccc(CNC(=O)c2cc(S(=O)(=O)N3CCCCC3)cn2C)cc1	nt	?	i	nt	21µM	nt
O=S(=O)(Nc1cc(O)cc2cccnc12)c1ccc(Cl)s1	?	nt	nt	3.98µM	nt	nt
CN(CCNC(=O)c1ccc(/C=N/O)nc1)Cc1ccccc1	i	i	i	i	i	i
O=C1c2ccccc2[C@@H]2C[C@@H](O)[C@H](Nc3ccccc3-c3ccccc3)CCN12	nt	?	i	nt	18µM	?
CC1CCCCC12NC(=O)N(CC(=O)N1CCN(Cc3ccc(C#N)cc3)CC1)C2=O (configuration not stated)	nt	16µM	i	nt	7.3µM	i
COc1ccccc1CNC(=O)CCC1N=C2c3ccccc3N=C(SCC(=O)NCCc3ccc(OC)c(OC)c3)N2C1=O (configuration not stated)	nt	18µM	i	nt	?	nt
NS(=O)(=O)c1ccc(-c2ccc(/C=N/Nc3ccc(S(=O)(=O)Nc4ccccc4)cc3[N+](=O)[O-])o2)cc1	nt	nt	i	nt	nt	nt
Cc1c(S(=O)(=O)c2ccc(F)cc2)c(N)n(Cc2cccnc2)c1C	nt	nt	i	nt	nt	nt
CNC(=O)c1noc(CN2CCCC(CCc3c(F)cccc3F)C2)n1 (configuration not stated)	nt	nt	i	nt	nt	nt
Cc1nc2sc(C(c3cccs3)N3CCN(Cc4ccccc4)CC3)c(O)n2n1 (configuration not stated)	i	23.1µM	i	i	i	i
O=C1CCc2cc(S(=O)(=O)NCCC(=O)N3CCN(c4cccc(Cl)c4)CC3)ccc2N1	i	26µM	i	i	10µM	?
O=C(N/N=C/c1c[nH]c2ccccc12)c1[nH]c2ccc(Br)cc2c1-c1ccccc1	?	5.8µM	i	16µM	3.7µM	i
CCCn1c2ccccc2c2cnn(CC(=O)NCCN(C)C)c(=O)c21	i	i	i	i	i	i
COc1ccc2cc1Nc1ccc(cc1)C[C@H](NCc1ccc(O)cc1)C(=O)N(C)[C@H](C(=O)NCCOc1ccccc1)C2	nt	nt	i	nt	nt	nt
SMILES	VP16 counter	DT40 TDP1 CPT	12-LOX inh	RORgamma inh	TDP1 cell noCPT	ELG1 repair inh
O=C(NN=C1CCCC1)c1[nH]c2ccc(Cl)cc2c1-c1ccccc1	?	?	i	11µM	?	?
Cc1ccccc1OCCN(C)C(=O)NCc1ccc(S(N)(=O)=O)cc1	nt	nt	i	nt	nt	nt
COC(CNC(=O)CS(=O)Cc1nc(-c2ccccc2Cl)oc1C)OC (configuration not stated)	nt	nt	i	nt	nt	nt
CC(Oc1ccc(C(C)C)cc1)C(N)=O (configuration not stated)	nt	nt	i	nt	nt	nt
COc1ccc2c(c1)CCc1c(C(=O)N3CC4(C)CC3CC(C)(C)C4)noc1-2 (configuration not stated)	?	16µM	i	i	?	?
COc1ccc2[nH]c(C)c(CCNC(=O)c3cc4cc(Cl)ccc4oc3=O)c2c1	nt	nt	i	nt	nt	nt
N/C(=N\OC(=O)c1ccc2ccccc2c1)c1ccccn1	7.9µM	?	i	4.5µM	?	?
COc1ccccc1Nc1n[nH]c(=S)s1	i	i	14.1µM	10µM	i	?
CN1C(=O)CCC2(CNC(=O)c3ccccn3)CCC=C12 (configuration not stated)	nt	nt	i	nt	nt	nt
Fc1cnc(N/N=C/c2ccc(-c3ccc(Br)cc3)o2)nc1N1CCOCC1	?	i	i	?	i	12µM
C=CCC[C@@H](Cc1ccc(F)cc1)C(=O)OCCNC(=O)[C@@H](CC=C)CC(=O)N[C@@H](CO)Cc1ccccc1	nt	?	i	nt	i	i
CCOc1cccc2sc(NC(=O)CCS(=O)(=O)c3ccccc3)nc12	i	8.2µM	nt	i	8.2µM	?
Cc1ccc(Nc2cc(C)c3ccc(O)cc3n2)cc1C	?	18µM	?	i	18µM	?
Cc1ccnc(NC(=O)c2cc3cc(F)ccc3s2)c1	?	i	?	3.2µM	i	?
O=C(Cn1sc2ccccc2c1=O)Nc1ccc(F)cc1	nt	2.91µM	i	nt	2.06µM	nt
N#Cc1c(NC(=O)/C=C/c2ccco2)sc2c1CCCC2	?	0.23µM	35µM	?	0.41µM	?
Cc1cccc(NS(=O)(=O)c2ccc3c(c2)CCN3S(C)(=O)=O)c1C	nt	nt	i	nt	nt	nt
C/C(=N\NC(=O)c1c([N+](=O)[O-])c(C)nn1C)c1ccc(NC(=O)C2CCCC2)cc1	i	0.16µM	i	i	0.18µM	?
COC(=O)[C@@H](Cc1cccnc1)NC(=O)[C@H]1CN(C(=O)Nc2ccccc2)CCN1S(=O)(=O)c1ccccc1	nt	nt	i	nt	nt	nt
CNC(=O)[C@@H]1C[C@H](Oc2ccccc2)CN1C(=O)c1cnccn1	nt	nt	i	nt	nt	nt
COc1ccc(/C=C2\C(=O)NCC(=O)N2Cc2ccccc2)cc1	i	15µM	i	i	21µM	i
CC(C)(C)c1nnc2n1C(C(=O)N1CCCC1)CC2 (configuration not stated)	nt	nt	i[12.5 µM]	nt	nt	nt
CC(C)c1ccc(NC(=O)CSc2nnc(CN3CCOCC3)n2C)cc1	i	i	i	i	i	i
COc1ccc2nc(NS(=O)(=O)c3ccc(Cl)cc3)c(Nc3ccc(C)cc3)nc2c1	nt	nt	i	nt	nt	nt
CCOc1cc(C(=O)N2CCc3c([nH]c4ccccc34)C2c2ccccc2)cc(OCC)c1OCC (configuration not stated)	nt	6.51µM	i	nt	5.8µM	nt
Cc1ccc(NC(=O)c2nccnc2N)cc1I	nt	nt	i	nt	nt	nt
COc1ccc(-c2nnc(SC(C)C(=O)NC3CCCCC3)o2)cc1OC (configuration not stated)	nt	nt	i	nt	nt	nt
C=CCC[C@H](Cc1ccc(F)cc1)C(=O)OC[C@@H]1CCCN1C(=O)[C@@H](CC=C)CC(=O)NCCO	nt	?	i	nt	20.6µM	i
